Sampled rows, rich in hits. Any-hit rate of the full collection: about 17%.
TDP1 cell CPT: growth inhibition of DT40 Tdp1-/-;hTDP1 cells with camptothecin (screen for TDP1 inhibitors); 420,000 tested, 12% active; Potency, µM (doses to about 46.2 µM), inactives show at the highest dose activity change, negative = growth inhibition, most hits filed as inhibitors; AID 686979; chicken DT40 Tdp1-/-;hTDP1 cells + 20 nM CPT, ATP luminescence, 48 h; note: % is set by controls: 0 for no effect and ±100 for the full control effect; nearly all actives have a fitted effect of over 55% in size
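Chicken DT40 Tdp1-/- cells stably complemented with human TDP1 were seeded at 400 cells/well in medium containing 20 nM camptothecin, exposed to pin-transferred compounds, and grown at 37 °C for at least 48 hr. Viability was read as ATP luminescence.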
HT1080-NT tox: kills 2HG-producing HT-1080-NT fibrosarcoma cells; 360,000 tested, 1.6% active; HT-1080-NT fibrosarcoma viability, CellTiter-Glo ATP luminescence, 48 h; Potency, µM (doses to about 46.1 µM), inactives show at the highest dose activity, negative = less viability, hits mostly cytotoxic; AID 686970;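 note: NT is the 2HG producing partner of a matched IDH1 knockdown line; 0% = DMSO-treated cells and -100% = media-only wells without cells; nearly all actives have a fitted effect of over 55% in size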
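HT-1080-NT fibrosarcoma cells (2HG-overproducing), 750 cells/well in RPMI with 5% FBS, dosed after 2 h and incubated 48 h at 37C. CellTiter-Glo luminescence normalized to DMSO and no-cell wells; concentration-response curves fitted and classed.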
TGFb inhibitor: TGF-b pathway inhibition; HepG2 CAGA-GFP TGF-b/SMAD3 reporter, GFP fluorescence, 18 h; TGF-beta stimulated, 500 pg/mL final; Potency, µM (doses to about 46.1 µM), inactives show at the highest dose activity, negative = inhibition, actives largely listed as inhibitors; 410,000 tested, 1.2% active; note: % is set by controls: 0 for no effect and ±100 for the full control effect; nearly all actives have a fitted effect of over 65% in size
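Inhibition of TGF-beta-driven CAGA-GFP reporter expression in HEPG2 cells is measured by cellular GFP fluorescence after 18 h stimulation with 500 pg/mL recombinant TGF-beta in 1% FBS medium at 37 degrees C.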
HepG2 viability: counter-screen for TGF-b inhibitors: cytotoxicity in HepG2 cells; HepG2 CAGA-GFP viability, ATP luminescence, 18 h; Potency, µM (top dose mostly 46.1 µM), for inactives: at the highest dose activity change, negative = cytotoxicity, actives largely listed as cytotoxic; 410,000 tested, 0.76% active; AID 588856
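CellTiter-Glo luminescence gave cytotoxicity after 18 hours at 37 degrees C. The cells were HepG2 CAGA-GFP in 1% FBS DMEM, stimulated with 500 pg/mL TGF-beta after compound addition. %Activity was normalised to no-cell wells (complete cell-killing) and DMSO (no toxicity), and curves were fitted and classified.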
TDP1 cell noCPT: qHTS for Inhibitors of human tyrosyl-DNA phosphodiesterase 1 (TDP1): qHTS in cells in absence of CPT; Potency, µM (highest dose often 46.2 µM), for inactives: at the top dose activity change, negative = growth inhibition, most hits filed as inhibitors; 420,000 tested, 15% active; DT40 Tdp1-/- hTDP1 cells, no CPT, ATP luminescence, 48 h; note: % is set by controls: 0 for no effect and ±100 for the full control effect; nearly all actives have a fitted effect of over 55% in size
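Growth of hTDP1-complemented DT40 Tdp1-knockout cells is measured by ATP luminescence after at least 48 hr compound exposure at 37 °C, with DMSO substituting for the 20 nM CPT used in the parallel screen.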
HT1080 IDH1KD tx: toxicity to HT-1080 IDH1 knockdown cells (counter line). HT-1080 IDH1 knockdown viability, ATP luminescence, 48 h. Potency, µM (highest dose often 46.1 µM), for the others: top-dose activity, negative = toxicity, hits mostly cytotoxic. 360,000 tested, 2% active;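 note: 0% = DMSO wells and -100% = cell-free medium wells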
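% activity derives from luminescence (CellTiter-Glo), normalised to DMSO and no-cell wells. HT-1080-IDH1KD cells, 750/well, had 48 h compound exposure at 37 °C.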
The depositor's hits bear a star; ? = inconclusive; . = not tested or not shown; [ ] = remark or other dose. Calls come from the whole dose curve; as a rule, active = well fitted curve in the direction sought with a large enough effect; inconclusive = small, poorly fitted or top-dose-only effect, or another doubt; inactive = no such curve, though single readings can be large; an effect the other way counts as inactive or inconclusive. Potency is the fitted concentration of half-maximal effect.

SMILES	TDP1 cell CPT	HT1080-NT tox	TGFb inhibitor	HepG2 viability	TDP1 cell noCPT	HT1080 IDH1KD tx
COc1cc2c(NC3CCN(C)CC3)nc(N3CCCN(C)CC3)nc2cc1OCCOCCN1CCCC1	-20%	.	7%	0%	1%	.
CCCCC(CC)CNC(=O)CN1C(=O)CSc2ccc(S(=O)(=O)N3CCOCC3)cc21 (stereo unspecified)	16µM*	.	?	-17%	13µM*	.
CC(=O)Nc1cc(-c2ccncc2)cn2c(-c3ccccc3)cnc12	18µM*	24%	0%	-23%	16µM*	14%
CCC/C=C(\CCC)C(NS(=O)(=O)c1cccc2cccnc12)c1ccc(C(=O)OC)cc1 (stereo unspecified)	?	-18%	?	-14%	23µM*	?
CC(C)CN1CC2(CCN(C(=O)c3cnccn3)CC2)C1	14%	.	.	.	3%	.
CN[C@H]1C[C@@H](c2ccccc2)N(C(C)=O)C[C@H]1CO	?	-4%	-15%	-71%	3%	8%
COc1cc2nc(N3CCN(C)CC3)nc(NC3CCN(Cc4ccccc4)CC3)c2cc1OC	11µM*	?	.	.	11µM*	11µM*
COc1ccc(/C=c2\s/c(=C/C(=O)c3ccc(C)cc3)[nH]c2=O)cc1OC	?	-1%	25%	-17%	18µM*	-5%
CC(C)(C)c1nc2ccccc2c2nnc(SCC(=O)Nc3nccs3)n12	3.3µM*	?	14%	-17%	4.6µM*	?
O=C(Nc1ccc(CN2CCOCC2)cc1)c1ccc(Br)o1	21%	7%	-8%	0%	-16%	-8%
Cc1cc(OCCOCCNC(C)C)cc(C)c1Cl	18µM*	?	-7%	-50%	18µM*	?
COc1ccc(/C=C/C(=O)OCC(=O)Nc2cc(C(F)(F)F)ccc2Cl)cc1	?	13%	8%	4%	12µM*	3%
NC(=S)N=Nc1c(O)n(Cc2ccc(F)cc2)c2ccccc12	16µM*	-25%	-10%	-25%	?	-29%
CCC(=O)NNc1ccc(Br)cc1	-8%	3.7µM*	-8%	0%	-28%	4.1µM*
COc1ccc(Nc2ncc3c(n2)CCN(Cc2cc(Br)cs2)C3)c(OC)c1	18µM*	.	-3%	2%	15µM*	.
CCOc1cc(/C=N/O)cc(Br)c1OCC	-2%	-4%	-7%	-23%	-28%	-9%
CC1=C(C(=O)OCCCBr)C(c2ccc3c(c2)OCO3)NC(=O)N1 (stereo unspecified)	26µM*	-2%	-22%	-11%	23µM*	8%
Cc1cc(C=C2C(=O)c3ccccc3C2=O)c(C)n1-c1ccccc1	?	5%[9.24 µM]	-1%	-17%	?	-29%
COC(=O)CC(=O)CSc1nc2cc(C(=O)NCC(C)C)ccc2c(=O)n1CCc1ccccc1	?	.	-29%	-3%	21µM*	.
NC(Cc1ccc(C(F)(F)F)cc1)c1csc(Nc2ccc(C(=O)NCc3ccco3)cn2)n1 (stereo unspecified)	15µM*	12µM*	?	20µM*	?	7.3µM*
CCN(CC(=O)NCCCN1CCOCC1)S(=O)(=O)c1ccc(F)cc1	2%	4%	-2%	7%	16%	6%
CCN(CC)CCCNC(=O)c1cc(Cl)c(NC(=O)C2=C(C)OCCS2)cc1OC	-17%	-24%	12%	-1%	-21%	?
NS(=O)(=O)c1ccc(NNC(=O)c2ccccc2)cc1	1%	2%	0%	-2%	-2%	7%

Assay outcomes (PubChem BioAssay)
